This assay has as its target VTCN1, Q7Z7D3.

Unmarked numbers belong to inactive results. How the calls were made is not given here.

Chain of VTCN1, Q7Z7D3 (Q7Z7D3 whole entry): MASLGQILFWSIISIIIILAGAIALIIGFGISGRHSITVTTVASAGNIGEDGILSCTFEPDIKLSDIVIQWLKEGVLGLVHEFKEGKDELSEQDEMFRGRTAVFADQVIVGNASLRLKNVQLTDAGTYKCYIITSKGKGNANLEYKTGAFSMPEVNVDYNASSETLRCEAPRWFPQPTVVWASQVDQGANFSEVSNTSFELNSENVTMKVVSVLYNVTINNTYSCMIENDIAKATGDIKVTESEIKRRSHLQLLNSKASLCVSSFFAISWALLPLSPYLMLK

B1: design_600_24101276-ad9d-4944-b73e-53bb160363ad_1735_dldesign_0_cycle1_af2pred (protein)
chain: SEEEEKLREENRKIAEKERNAHVAKAAAKLVEKATPEEAVAILEKAAKAASDTEFFLALAKKVKAEGKKGVKEAVKALKKRAKEL
As for B1, the “binding in a display sort” value is “not found”.

B2: design_601_c3fd07b4-2f34-4ad8-bd4e-2749faf628eb_877_dldesign_0_cycle1_af2pred (protein)
chain: NEKAKEALKENKEAAELARKLAKEGIAPEEAARLAQKLQETAAVMKMADKVPKETLEEAIKEGKKAAEEVKKLAKA
B2: the “binding in a display sort” value is “not found”.

B3: design_601_c3fd07b4-2f34-4ad8-bd4e-2749faf628eb_461_dldesign_0_cycle1_af2pred (protein)
chain: SAEEEAKKLLEEVKKAMSAANFAMAEDLEEGEKAWEEAKKKAKELLEKAEKLNKEEAKKVKEAVEKGEKTYKRIKKDHEEAEKRAKER
On to B3, for which the “binding in a display sort” value is “not found”.

B4: design_601_c3fd07b4-2f34-4ad8-bd4e-2749faf628eb_257_dldesign_0_cycle1_af2pred (protein)
chain: VELAKEMKKLIAEAARAAKEDPKKAAKLLKEAAKKAKEIGEIAEPAAKLLEEAAKLLEEGPEKAPEAATLLSEARAEANYVIKSLEL
Turning to B4, the “binding in a display sort” value was “not found”.

B5: design_601_c3fd07b4-2f34-4ad8-bd4e-2749faf628eb_334_dldesign_0_cycle1_af2pred (protein)
chain: DPASEEAKKLADKMRTAQRLFKQAGLALKEGKRDVDAVAEGYALAKEADPEFAEALEEALKKSVGEEKGTALIEEAKALAKAKAAA
B5: the “binding in a display sort” value is “not found”.

B6: design_601_c3fd07b4-2f34-4ad8-bd4e-2749faf628eb_72_dldesign_0_cycle1_af2pred (protein)
chain: AAAAAAKKAEADATQLDLIAKSTEAIKDKVSPETVADVFAPAAAAYEKAAKLWSGNPAKAAEFKAKAKEMKAKYEKAKKEAE
As for B6, the “binding in a display sort” value was “not found”.

B7: design_600_24101276-ad9d-4944-b73e-53bb160363ad_1967_dldesign_0_cycle1_af2pred (protein)
chain: GNKKLAAELLKKSIEYFIEAVKSKKLSTASGYASKSAVYFAKAVYVGTGVPPEVAYKVRLIVLEIGLKAIEKRQEELKKKE
B7: the “binding in a display sort” value was “not found”.

B8: design_600_24101276-ad9d-4944-b73e-53bb160363ad_1688_dldesign_0_cycle1_af2pred (protein)
chain: GLKEEGKKKIKEIKELAKKALENPEKAEEYVKKARELAKEVAEKLPELGKEAAEAAQEALENRAEGKAKLAREK
In the case of B8, the “binding in a display sort” value was “not found”.

B9: design_600_24101276-ad9d-4944-b73e-53bb160363ad_2225_dldesign_0_cycle1_af2pred (protein)
chain: MSEGLKEAAKELVEELRETIATKSPEQARGELTLARSSAKSIEKLDPESGKELLAKVEELEKELEAKAAA
Regarding B9, the “binding in a display sort” value was “not found”.

B10: design_600_24101276-ad9d-4944-b73e-53bb160363ad_2321_dldesign_0_cycle1_af2pred (protein)
chain: AQKAKNEAESLLTRAEQALEAGVSGDAEQAKKAAEKIEEYAKKAEEIGKKYPEVKEYAEKKAEEIKELAKKAKEAAKKK
For the molecule B10, the “binding in a display sort” value is “not found”.

B11: design_600_24101276-ad9d-4944-b73e-53bb160363ad_1928_dldesign_0_cycle1_af2pred (protein)
chain: GALEEAKKVIEDARDKLSAVAAKKSPEYAKEVADNLEKVAKGEGVKEHATRAAEVLAEADPENAAELKKYLAEAVQTYLQLRAEAEK
Consider B11, for which the “binding in a display sort” value is “not found”.

B12: design_600_24101276-ad9d-4944-b73e-53bb160363ad_1965_dldesign_0_cycle1_af2pred (protein)
chain: SEELEKVAKEAKEAAKERIEYAKKAAEANPALAETAKRMIEGAKELAKKVEKYAKEGDLKKAERERLRIESRKEQAKETLKKL
Regarding B12, the “binding in a display sort” value was “not found”.

B13: design_601_c3fd07b4-2f34-4ad8-bd4e-2749faf628eb_731_dldesign_0_cycle1_af2pred (protein)
chain: AEAKKELTEEVFEALEYRNEIERKDPELGKKARELLRKAFEEGRKLIKADPEEGTKKAAEIVKKVREEIKKLAE
For B13, the “binding in a display sort” value was “not found”.

B14: design_600_24101276-ad9d-4944-b73e-53bb160363ad_2443_dldesign_0_cycle1_af2pred (protein)
chain: VEEAEKRAKRLKEEAEKAAKELAKEGGEEKAKELLEKAKEAAEKFLEAAKKGDGKAAADYLSEARGYIAELRIEAKKLK
Consider B14, for which the “binding in a display sort” value was “not found”.

B15: design_600_24101276-ad9d-4944-b73e-53bb160363ad_2244_dldesign_0_cycle1_af2pred (protein)
chain: MEEEKKKEEKKKELKEKLKELEKKAEEAAKAAKADPAHLPELAAVAQELYQLSAEAEFEGDKETAEKAKEVARKAREVGKAARAA
With B15, the “binding in a display sort” value is “not found”.

B16: design_600_24101276-ad9d-4944-b73e-53bb160363ad_2034_dldesign_0_cycle1_af2pred (protein)
chain: DEKVKKAKEEAEKISKEGVELAKKGAENPEKYEEYEKKAKELFDKAMAIAKEVAKENPEGGAKIAEIVHTLRAEAKAVIAKIK
For the molecule B16, the “binding in a display sort” value was “not found”.

B17: design_601_c3fd07b4-2f34-4ad8-bd4e-2749faf628eb_503_dldesign_0_cycle1_af2pred (protein)
chain: AEKAIGNAHAYKNILKSEAEWSKKLPLEERKKRLKELVEEIAKIAAEAGEEVAEKFRKEAEAFAEEALKKQEEE
As for B17, the “binding in a display sort” value was “not found”.

B18: design_600_24101276-ad9d-4944-b73e-53bb160363ad_2211_dldesign_0_cycle1_af2pred (protein)
chain: SEAYEEAKKEAEAAVKALKELAKEKPEAKEKAEKLIKRVEEELKKAEEGNEEAARIAKGSIEARKLAAESVLKT
For the molecule B18, the “binding in a display sort” value is “not found”.

B19: design_601_c3fd07b4-2f34-4ad8-bd4e-2749faf628eb_83_dldesign_0_cycle1_af2pred (protein)
chain: NEEAKKAYEKAKKVIEKVLKLAKENPELAEAEEQAKKALEKAEEGLKKGDVGLTESALTRAEHLLEVAEAKIAA
For B19, the “binding in a display sort” value is “not found”.

B20: design_601_c3fd07b4-2f34-4ad8-bd4e-2749faf628eb_1122_dldesign_0_cycle1_af2pred (protein)
chain: MEEEKIRKRQAELLKEEAEKEMAAAKASTDAAEAANLGLFARQLYRSAAKIDKENKEEYLKLAEKAEEETKAIVAAKKAA
With B20, the “binding in a display sort” value is “not found”.

B21: design_600_24101276-ad9d-4944-b73e-53bb160363ad_1742_dldesign_0_cycle1_af2pred (protein)
chain: MEEKYKKAKELLEKAKEEFKKGNYEKALKLAAESVALGYEALGDEEEAKKAKEKAEEALKNPETLGAVAGELLAEAKGLVHLLEIKIN
Regarding B21, the “binding in a display sort” value was “not found”.

B22: design_600_24101276-ad9d-4944-b73e-53bb160363ad_2105_dldesign_0_cycle1_af2pred (protein)
chain: NMEEAKKLLKETEKAAKKAVEIAGEEAKPAAEKAIKVAEKFLKYGDVEALKDILAATKAYLAKVEAEKAAAA
On to B22, for which the “binding in a display sort” value was “not found”.

B23: design_601_c3fd07b4-2f34-4ad8-bd4e-2749faf628eb_475_dldesign_0_cycle1_af2pred (protein)
chain: DEFTEKAKEFAEEVKKKSKELVAKAEAGDAETAKEKRKEAVKLLSEAFSLSVKAKKESKEAYEYMKEAEEIASDAVIKISEIEKKKAA
As for B23, the “binding in a display sort” value is “not found”.

B24: design_600_24101276-ad9d-4944-b73e-53bb160363ad_1759_dldesign_0_cycle1_af2pred (protein)
chain: GEEASKKAKEDAKLVSEAAKYAKEAGKYAKKIAELKPEKAEEAKKIKEKSAKLLYELADNIEDEEKAKEYLDEIKKLYKEAEELYKEA
As to B24, the “binding in a display sort” value was “not found”.

B25: design_600_24101276-ad9d-4944-b73e-53bb160363ad_1809_dldesign_0_cycle1_af2pred (protein)
chain: SMEKEEAVKRREKAIEKGEKAIEEAAKEGIEAAEKAKEVMKELKKEAEKFGKETGPEGEKAAKTIKRIAENTEHGLEAIIRREKE
In the case of B25, the “binding in a display sort” value was “not found”.

B26: design_601_c3fd07b4-2f34-4ad8-bd4e-2749faf628eb_190_dldesign_0_cycle1_af2pred (protein)
chain: SMEGQELKDKAVDALGDAHLLKIKGKEIDPEIVKIAEKAEEAAKKALKLIKEGNLEEAKEELEKAEELVKKAKELLKKKE
B26: the “binding in a display sort” value is “not found”.

B27: design_600_24101276-ad9d-4944-b73e-53bb160363ad_2022_dldesign_0_cycle1_af2pred (protein)
chain: MKEEAKKLAKEAKEKAKEGAANPAYKKAITLYNEALADFRAAEATGSKEAFEEGKEYFKKAEEEEKKVKEKLEKE
Turning to B27, the “binding in a display sort” value is “not found”.

B28: design_601_c3fd07b4-2f34-4ad8-bd4e-2749faf628eb_821_dldesign_0_cycle1_af2pred (protein)
chain: EAAAAAAAGEEARRLTRKRLERAEEAEKTKSPLQAANAWLAASEFARHAAEALAKNYPSATETIAELRALAEEAEAKAKELL
For the molecule B28, the “binding in a display sort” value is “not found”.

B29: design_600_24101276-ad9d-4944-b73e-53bb160363ad_1891_dldesign_0_cycle1_af2pred (protein)
chain: GLEEEKKAVEEQKKKVEETGKKALEMAKSGEKAEEGLESLKKLIEETKEFAKKSKLKALAAEVTQLALEKLSEAKFELSKSKA
Consider B29, for which the “binding in a display sort” value is “not found”.

B30: design_601_c3fd07b4-2f34-4ad8-bd4e-2749faf628eb_352_dldesign_0_cycle1_af2pred (protein)
chain: AKEDQEASSEMMRYLTKAGKLAKEIGEEEYEKALKEREKVLELSVEDPKKGLEAAKEVLKEYEEKYKKAEEEKKA
For B30, the “binding in a display sort” value is “not found”.

B31: design_601_c3fd07b4-2f34-4ad8-bd4e-2749faf628eb_419_dldesign_0_cycle1_af2pred (protein)
chain: GKEELLKKAKKAMEETKKAIKEGKKLIKEGASKEELEKAAEELRKKAKEVRELGKELPELKPEAAKVAQEAYETAAELDVEAKKK
Regarding B31, the “binding in a display sort” value was “not found”.

B32: design_600_24101276-ad9d-4944-b73e-53bb160363ad_2181_dldesign_0_cycle1_af2pred (protein)
chain: MSAAADAQLLLERAEQALAAAEANPELAPAANERIAAAAERLLGPEAAAALRAIAEEHADDPVAAVRAQYEYVAALAEKAEA
Turning to B32, the “binding in a display sort” value was “not found”.

B33: design_600_24101276-ad9d-4944-b73e-53bb160363ad_1889_dldesign_0_cycle1_af2pred (protein)
chain: MAEKEALIAELKAKAAEAKAKGAAGSAGEQFQWDVIAAGYEKGAEAAKKAKTAEEAKKAAKEAVEKAKRVAEHIKKSEEEAEKRA
As for B33, the “binding in a display sort” value is “not found”.

B34: design_600_24101276-ad9d-4944-b73e-53bb160363ad_2193_dldesign_0_cycle1_af2pred (protein)
chain: SLEKEIEKLAKELKKAKELDPKTAAEELRKIAKEARKVGKEAAKKDKELAKKAAKLAQEAYEAAAEKEQQARLE
Consider B34, for which the “binding in a display sort” value was “not found”.

B35: design_601_c3fd07b4-2f34-4ad8-bd4e-2749faf628eb_587_dldesign_0_cycle1_af2pred (protein)
chain: NEEKAKTALSEGNAYYRMALDAVKIGVKKEDVLALIDEAEKYFEKAAELYKDNPEKAKKIKELGKEKTEEARKALEEA
For B35, the “binding in a display sort” value is “not found”.

B36: design_601_c3fd07b4-2f34-4ad8-bd4e-2749faf628eb_648_dldesign_0_cycle1_af2pred (protein)
chain: GTEEALERVRRGAERARRLLDEARKYGADKEKVDALTKEADEALAAAEENPEKAPEYLKRIAEISAEAAELRAEAFAKK
With B36, the “binding in a display sort” value is “not found”.

B37: design_600_24101276-ad9d-4944-b73e-53bb160363ad_1872_dldesign_0_cycle1_af2pred (protein)
chain: HSEEELKLLERMREIRKRAKEAVKLLKELGEKELGEKYAKEIADLLYQSIDDPENQEKYVEEAEAKAEELEKLAEEAKKKAEE
With B37, the “binding in a display sort” value was “binds (active)”.

B38: design_601_c3fd07b4-2f34-4ad8-bd4e-2749faf628eb_592_dldesign_0_cycle1_af2pred (protein)
chain: SSADILREYRRALQEATKAAAAADPANKEEILKEGAKAREEVVDAFSESDELGKKTAEEQLAKIKARKKAAE
As for B38, the “binding in a display sort” value is “not found”.

(Values after PMC13494018.)
